35 compounds from PubChem BioAssay (NCI) can be followed below.

SMILES strings stand for the structures. About 83,000 compounds went through this panel and 20% of them were active in at least one assay; those are over-represented in the sample as a whole.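 Each cell line was grown in a 96-well plate and treated with one concentration of compound for 48 hours. Values below 10 were considered active.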 Values without a mark were called inactive. The source made the active and inactive calls.

The test system of the first test is NCI-H322M lung. Put plainly: NCI-60 one-dose screen, 48 h (100 = growth as untreated, 0 = no growth, -100 = all killed). The following applies: 10 µM unless noted.
Take `CCCC/C=N/NC(=S)NCc1ccccc1`: the growth was 105%.

For `O=C(Nc1ccc(-c2ccc3c(c2)NC(=O)/C3=C\c2ccc[nH]2)cc1)NC1CC1`, the growth was 80.2%.

As for `NCCCCCCNc1cc(-c2cccc(OC(F)(F)F)c2)nc2ccc(N3CCCC3)cc12`, the growth was -13.1% (active).

A further test deals with HOP-62 NSCLC. The description is as above. Conditions: 10 µM unless noted.
As to `O=S(=O)(Nc1ccc(-n2cnc3cc(-c4ccc(O)cc4)ccc32)cc1)c1ccccc1`, the growth is 102%.

Turning to `O=S(=O)(NCCNc1nccc(-c2c(-c3cccc(O)c3)nc3occn23)n1)c1ccc(Cl)cc1`, the growth was 120%.

In the case of `COc1cc(C2=NN(C(C)=O)C(c3cc(OC)c(OC)c(OC)c3)C2)ccc1O` (stereo not given), the growth is 32.8%.

For `N/C(=N\C(N)=N\c1nc2ccccc2s1)c1cccc(Cl)c1`, the growth was -8.36% (active).

As for `C=C(C)[C@@H]1CC[C@]2(C(=O)N3CCN(C)CC3)CC[C@]3(C)[C@H](CC[C@@H]4[C@@]5(C)CC[C@H](OCCC#N)C(C)(C)[C@@H]5CC[C@]43C)[C@@H]12`, the growth was 108%.

Turning to `O=C(/C=C(O)/C=C/c1ccc(SC(F)(F)F)cc1)/C=C/c1ccc(SC(F)(F)F)cc1`, the growth was 101%.

In the case of `COc1cc(/C(C)=C(\c2ccc(Cl)cc2)c2ccc(OCCN(C)C)cc2)ccc1F`, the growth was 87.6%.

For `COc1cc2oc(-c3cccc(C(=O)Nc4ccc(Cl)cc4)c3)cc(=O)c2c(O)c1OC`, the growth was 0.268% (active).

Turning to `COc1ccc2nc(-c3ccc(-c4noc(-c5cc(OC)c(OC)c(OC)c5)n4)cc3)[nH]c2c1`, the growth was 76.8%.

In the case of `COC1=CC(=O)c2ccccc2C1=O`, the growth was 44.9%.

On to `CC(=O)Nc1cccc(-c2ccc3c(c2)NC(=O)/C3=C\c2ccc[nH]2)c1`, for which the growth was 55.3%.

On to `COc1c(Cl)c2c(c(OC)c1OC)-c1ccc(SC)c(=O)cc1[C@@H](NC(=O)OCC(F)(F)F)CC2`, for which the growth was 34.3%.

Take `COc1cc(/C=N/NC(=O)c2cnn3c2NC(c2ccccc2)C3)ccc1Oc1ccccc1` (stereo not given): the growth is 22.3%.

On to `COc1cc(C(=O)Nc2cc3c(cc2Oc2cc(C)cc(C)c2)C(=O)N(C)[C@@H](CC(=O)N(C)O)C(=O)N3)c(Br)c(OC)c1OC`, for which the growth was -15.7% (active).

Regarding `COc1cc2cc(CN3CCN(c4nccc(-c5ccc6ccccc6c5)n4)CC3)c(=O)[nH]c2cc1OC`, the growth is 96.2%.

On to `N#C/C(=C\c1c(-c2ccccc2)[nH]c2ccccc12)C(=O)c1ccc(Cl)cc1`, for which the growth is 41.4%.

In the case of `NS(=O)(=O)c1ccc(CCn2c(SCC(=O)c3ccc(Cl)cc3)nc3ccccc3c2=O)cc1`, the growth is 96.1%.

Turning to `CC(C)(C)c1ccc(NS(=O)(=O)c2ccc3nc(NC(=O)c4cnccn4)[nH]c3c2)cc1`, the growth was 53.4%.

For the compound `CCCCCN1C=C/C(=C\C(=O)N(C)c2ccc(OC(F)(F)F)cc2)c2ccccc21`, the growth was 90.8%.

Regarding `CCc1c2c(nc3ccc(OCc4ccc(B(O)O)cc4)cc13)-c1cc3c(c(=O)n1C2)COC(=O)[C@]3(O)CC`, the growth is -17% (active).

For the compound `COc1cccc(C(=O)NNc2nc(Cl)nc(N3CCN(C(c4ccccc4)c4ccccc4)CC3)n2)c1`, the growth is 92.8%.

For `COc1cccc(/C=N/NC(=O)c2cnn3c2NC(c2ccccc2)C3)c1Oc1ccccc1` (stereo not given), the growth was 74.3%.

For `COc1ccc(/C=C/C(=O)Nc2cc(/C=C\c3cc(OC)c(OC)c(OC)c3)cc(OC)c2OC)cc1OC`, the growth is 33.9%.

As for `COc1cc2oc(-c3cccc(C(=O)Nc4ccc5c(c4)OCO5)c3)cc(=O)c2c(O)c1OC`, the growth is 60.4%.

Regarding `Nc1c(S(=O)(=O)O)cc2c3c(cccc13)C(=O)OC2=O`, the growth was 93.9%.

`O=C1Nc2ccccc2/C1=C\c1c(-c2ccccc2)nc2ccccn12`: the growth was 41.3%.

Regarding `COc1ccc(-c2[nH][nH]c(=O)c2-c2nc3ccccc3s2)cc1`, the growth is 104%.

With `Cc1ccc(-c2csc(NC(=O)CSc3nc(-c4ccccc4)cc(=O)[nH]3)n2)cc1`, the growth is 100%.

Regarding `Oc1cccc(CCc2ccc(Oc3cc(CCc4cccc(O)c4)cc(O)c3O)cc2)c1`, the growth was 92.5%.

Turning to `CCOc1cccc(-c2nc(N)nc(Nc3ccccc3SSc3ccccc3Nc3nc(N)nc(-c4cccc(OCC)c4)n3)n2)c1`, the growth was -0.309% (active).

As to `Nc1n[nH]c2cccc(C#Cc3cccc(C(=O)Nc4cccc(C(F)(F)F)c4)c3)c12`, the growth was 67.7%.

As to `O=C(Nc1ccc(Cl)cc1)c1cc(NCc2cc(O)ccc2O)ccc1O`, the growth is 102%.
